Holding throughout (experiment): DAPPL (digital affinity profiling via proximity ligation, sequencing); 10 mM Tris-HCl pH 7.5, 50 mM NaCl, 1 mM DTT, 4% glycerol, room temperature, 30 min; GST-TFs on glutathione beads, 16-mer random dsDNA library, 0.1% formaldehyde crosslink after washing; high values mean tight binding
Test [1] has as its target T1, FLI1 (Homo sapiens, UniProt Q01543 1-452).
T1 sequence: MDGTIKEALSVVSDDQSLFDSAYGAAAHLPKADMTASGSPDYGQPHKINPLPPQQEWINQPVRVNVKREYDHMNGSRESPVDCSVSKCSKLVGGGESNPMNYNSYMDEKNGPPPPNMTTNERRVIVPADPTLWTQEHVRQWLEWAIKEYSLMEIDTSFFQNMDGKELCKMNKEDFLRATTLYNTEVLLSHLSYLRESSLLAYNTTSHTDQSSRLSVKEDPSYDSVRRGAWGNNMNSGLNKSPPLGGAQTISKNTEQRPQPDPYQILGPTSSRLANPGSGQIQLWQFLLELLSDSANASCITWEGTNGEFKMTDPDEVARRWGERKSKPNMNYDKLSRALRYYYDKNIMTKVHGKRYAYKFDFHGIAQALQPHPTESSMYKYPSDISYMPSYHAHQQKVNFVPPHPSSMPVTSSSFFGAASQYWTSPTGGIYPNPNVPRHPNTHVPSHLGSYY
The note with it: protein: recombinant; tags: N-terminal GST; dsDNA, one strand shown. The essentials: (§1)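 Pools of DNA-barcoded human transcription factors, expressed in yeast as GST fusions on glutathione beads and combined with a tag-only sample, were incubated with 200 nmole of a 16-mer random double-stranded DNA library. Incubation took 30 min at room temperature in Tris/NaCl/DTT/glycerol buffer and was followed by washing, 0.1% formaldehyde crosslinking, proximity ligation (BsaI/T4 ligase, 1 h, 37 °C), PCR amplification and sequencing on an Illumina NextSeq500. Binding signal is the ratio of a hexamer's read frequency for a factor to its frequency for the tag-only sample.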

Test [2] deals with T2, ELK1 (Homo sapiens, UniProt P19419 1-428).
T2 sequence: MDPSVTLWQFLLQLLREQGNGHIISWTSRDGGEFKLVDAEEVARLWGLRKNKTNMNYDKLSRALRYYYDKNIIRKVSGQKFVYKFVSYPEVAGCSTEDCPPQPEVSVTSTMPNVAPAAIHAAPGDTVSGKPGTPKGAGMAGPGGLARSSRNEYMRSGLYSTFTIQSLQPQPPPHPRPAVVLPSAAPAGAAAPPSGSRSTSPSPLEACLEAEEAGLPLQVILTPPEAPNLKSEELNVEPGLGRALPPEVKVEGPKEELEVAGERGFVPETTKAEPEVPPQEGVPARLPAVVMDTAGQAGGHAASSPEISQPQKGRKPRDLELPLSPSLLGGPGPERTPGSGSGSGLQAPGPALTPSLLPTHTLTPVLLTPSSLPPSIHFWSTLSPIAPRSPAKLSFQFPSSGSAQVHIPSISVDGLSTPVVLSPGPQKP
The note with it: protein: recombinant; tags: N-terminal GST; dsDNA, one strand shown. The essentials:
as §1

Test [3] has as its target T3, GABPA (Homo sapiens, UniProt Q06546 1-454).
T3 sequence: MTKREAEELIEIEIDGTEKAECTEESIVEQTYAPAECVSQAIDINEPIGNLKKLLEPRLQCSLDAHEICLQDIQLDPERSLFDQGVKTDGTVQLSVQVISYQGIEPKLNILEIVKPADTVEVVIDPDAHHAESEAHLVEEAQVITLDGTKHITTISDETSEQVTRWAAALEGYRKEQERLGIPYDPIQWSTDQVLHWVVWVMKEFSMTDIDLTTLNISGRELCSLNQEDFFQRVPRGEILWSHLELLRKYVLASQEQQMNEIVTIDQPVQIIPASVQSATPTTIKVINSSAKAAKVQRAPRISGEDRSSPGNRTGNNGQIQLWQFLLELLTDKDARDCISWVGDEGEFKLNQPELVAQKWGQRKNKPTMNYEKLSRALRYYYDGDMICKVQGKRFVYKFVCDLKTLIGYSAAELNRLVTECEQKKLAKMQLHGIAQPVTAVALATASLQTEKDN
The note with it: protein: recombinant; tags: N-terminal GST; dsDNA, one strand shown. The method, boiled down: as §1

In test [4] the target is T4, ERG (Homo sapiens, UniProt P11308 1-479).
T4 sequence: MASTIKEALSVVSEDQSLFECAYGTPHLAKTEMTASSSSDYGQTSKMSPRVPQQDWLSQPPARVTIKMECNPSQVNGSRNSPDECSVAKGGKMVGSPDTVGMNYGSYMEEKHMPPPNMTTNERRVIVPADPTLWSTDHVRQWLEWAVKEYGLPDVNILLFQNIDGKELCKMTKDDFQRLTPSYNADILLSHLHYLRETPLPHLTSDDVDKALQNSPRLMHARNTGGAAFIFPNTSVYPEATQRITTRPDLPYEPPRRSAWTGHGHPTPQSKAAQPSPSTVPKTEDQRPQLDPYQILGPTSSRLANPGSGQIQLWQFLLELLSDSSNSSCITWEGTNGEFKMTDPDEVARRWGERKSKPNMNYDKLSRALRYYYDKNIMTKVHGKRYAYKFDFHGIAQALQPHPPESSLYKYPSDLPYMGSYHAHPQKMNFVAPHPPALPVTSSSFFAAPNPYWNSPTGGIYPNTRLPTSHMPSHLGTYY
To be noted: protein: recombinant; tags: N-terminal GST; dsDNA, one strand shown. The essentials: as §1

The target of test [5] is ELF1 (Homo sapiens, UniProt P32519 1-619). The note with it: protein: recombinant; tags: N-terminal GST; dsDNA, one strand shown. The essentials: as §1
Test [6] addresses T5, EHF (Homo sapiens, UniProt Q9NZC4 1-300).
T5 sequence: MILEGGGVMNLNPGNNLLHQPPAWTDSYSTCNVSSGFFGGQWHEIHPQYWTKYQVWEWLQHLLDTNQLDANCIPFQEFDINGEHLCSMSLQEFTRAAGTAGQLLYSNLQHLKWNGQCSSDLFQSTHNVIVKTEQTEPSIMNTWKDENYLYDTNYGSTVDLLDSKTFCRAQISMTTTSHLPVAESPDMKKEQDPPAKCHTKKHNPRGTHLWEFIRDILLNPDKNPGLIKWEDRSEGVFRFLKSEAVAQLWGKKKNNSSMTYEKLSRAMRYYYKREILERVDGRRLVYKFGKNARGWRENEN
To be noted: protein: recombinant; tags: N-terminal GST; dsDNA, one strand shown. The method, boiled down:
as §1

The target in test [7] is SPI1 (Homo sapiens, UniProt P17947 1-270). The note with it: protein: recombinant; tags: N-terminal GST; dsDNA, one strand shown. The method, boiled down: as §1
Test [8] addresses T6, FEV (Homo sapiens, UniProt Q99581 1-238).
T6 sequence: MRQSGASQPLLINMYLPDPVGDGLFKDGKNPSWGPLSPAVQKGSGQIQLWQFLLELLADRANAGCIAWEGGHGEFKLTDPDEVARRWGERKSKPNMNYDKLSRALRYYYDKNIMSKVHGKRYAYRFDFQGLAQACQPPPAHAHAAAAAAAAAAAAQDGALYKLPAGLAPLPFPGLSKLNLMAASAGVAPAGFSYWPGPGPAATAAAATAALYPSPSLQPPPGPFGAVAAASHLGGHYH
To be noted: protein: recombinant; tags: N-terminal GST; dsDNA, one strand shown. The method, boiled down: as §1

Test [9] has as its target ETV5 (Homo sapiens, UniProt P41161 1-510). To be noted: protein: recombinant; tags: N-terminal GST; dsDNA, one strand shown. The essentials:
as §1

Test [10] addresses HSF1 (Homo sapiens, UniProt Q00613 1-529). The note with it: protein: recombinant; tags: N-terminal GST; chain copies: 3; dsDNA, one strand shown. The method, boiled down:
as §1

In test [11] the target is T7, SPIC (Homo sapiens, UniProt Q8N5J4 1-248).
T7 sequence: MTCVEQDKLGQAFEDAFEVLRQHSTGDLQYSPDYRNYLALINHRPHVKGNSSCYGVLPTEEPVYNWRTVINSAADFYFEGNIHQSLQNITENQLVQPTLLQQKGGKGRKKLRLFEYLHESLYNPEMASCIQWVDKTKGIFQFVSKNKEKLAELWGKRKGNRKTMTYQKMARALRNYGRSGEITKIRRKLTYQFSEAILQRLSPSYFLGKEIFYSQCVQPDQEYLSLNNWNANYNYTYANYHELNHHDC
To be noted: protein: recombinant; tags: N-terminal GST; dsDNA, one strand shown. The method, boiled down: as §1

Test [12] addresses ELF4 (Homo sapiens, UniProt Q99607 1-663). The note with it: protein: recombinant; tags: N-terminal GST; dsDNA, one strand shown. The method, boiled down: as §1
Test [13] has as its target T8, ELK4 (Homo sapiens, UniProt P28324-2 1-405).
T8 sequence: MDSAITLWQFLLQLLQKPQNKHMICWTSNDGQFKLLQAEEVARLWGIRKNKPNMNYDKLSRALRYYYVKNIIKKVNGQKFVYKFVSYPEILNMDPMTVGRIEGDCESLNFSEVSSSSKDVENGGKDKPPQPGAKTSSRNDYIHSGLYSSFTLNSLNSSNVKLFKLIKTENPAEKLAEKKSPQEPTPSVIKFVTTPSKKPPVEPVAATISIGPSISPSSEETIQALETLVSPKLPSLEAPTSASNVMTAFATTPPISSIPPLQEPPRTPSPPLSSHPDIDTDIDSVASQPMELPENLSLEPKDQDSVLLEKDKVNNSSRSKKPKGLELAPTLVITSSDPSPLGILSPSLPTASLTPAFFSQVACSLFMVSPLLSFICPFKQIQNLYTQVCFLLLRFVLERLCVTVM
To be noted: protein: recombinant; tags: N-terminal GST; dsDNA, one strand shown. The essentials:
as §1

In test [14] the target is T9, ETV2 (Homo sapiens, UniProt O00321 1-342).
T9 sequence: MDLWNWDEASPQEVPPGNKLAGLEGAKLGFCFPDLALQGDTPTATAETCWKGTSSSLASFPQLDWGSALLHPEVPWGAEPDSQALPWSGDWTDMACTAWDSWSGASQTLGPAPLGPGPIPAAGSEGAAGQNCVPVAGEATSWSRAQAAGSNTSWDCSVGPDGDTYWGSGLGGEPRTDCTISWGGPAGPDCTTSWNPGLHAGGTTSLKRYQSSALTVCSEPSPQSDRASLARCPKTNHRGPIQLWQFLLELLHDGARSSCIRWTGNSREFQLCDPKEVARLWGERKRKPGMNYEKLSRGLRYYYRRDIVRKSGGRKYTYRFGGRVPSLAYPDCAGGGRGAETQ
To be noted: protein: recombinant; tags: N-terminal GST; dsDNA, one strand shown. The essentials:
as §1

Test [15] concerns the target T10, ELF3 (Homo sapiens, UniProt P78545 1-371).
T10 sequence: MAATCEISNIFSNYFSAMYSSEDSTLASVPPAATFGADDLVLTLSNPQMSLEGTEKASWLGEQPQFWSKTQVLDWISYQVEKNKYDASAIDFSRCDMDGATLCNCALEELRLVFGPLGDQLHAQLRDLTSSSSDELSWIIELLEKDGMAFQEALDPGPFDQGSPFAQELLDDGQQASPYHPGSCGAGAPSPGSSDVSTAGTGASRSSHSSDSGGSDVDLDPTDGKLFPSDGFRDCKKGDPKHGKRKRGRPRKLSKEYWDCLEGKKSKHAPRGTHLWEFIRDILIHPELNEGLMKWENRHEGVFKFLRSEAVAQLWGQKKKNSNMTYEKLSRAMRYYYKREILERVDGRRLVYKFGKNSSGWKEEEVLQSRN
The note with it: protein: recombinant; tags: N-terminal GST; dsDNA, one strand shown. The method, boiled down: as §1

Test [16] has as its target CRX (Homo sapiens, UniProt O43186 1-299). The note with it: protein: recombinant; tags: N-terminal GST; dsDNA, one strand shown. The essentials:
as §1

Test [17] has as its target ETV1 (Homo sapiens, UniProt P50549 1-477). To be noted: protein: recombinant; tags: N-terminal GST; dsDNA, one strand shown. The method, boiled down:
as §1

CRX, sequence (O43186 whole entry): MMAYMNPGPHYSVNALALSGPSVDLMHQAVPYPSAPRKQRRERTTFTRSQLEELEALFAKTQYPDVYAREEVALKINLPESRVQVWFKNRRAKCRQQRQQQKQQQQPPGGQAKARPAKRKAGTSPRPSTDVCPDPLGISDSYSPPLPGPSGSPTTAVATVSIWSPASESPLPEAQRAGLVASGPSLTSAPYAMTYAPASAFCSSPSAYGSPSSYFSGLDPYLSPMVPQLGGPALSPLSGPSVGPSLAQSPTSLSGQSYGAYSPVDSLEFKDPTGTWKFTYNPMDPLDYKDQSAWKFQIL
ETV5, sequence (P41161 whole entry): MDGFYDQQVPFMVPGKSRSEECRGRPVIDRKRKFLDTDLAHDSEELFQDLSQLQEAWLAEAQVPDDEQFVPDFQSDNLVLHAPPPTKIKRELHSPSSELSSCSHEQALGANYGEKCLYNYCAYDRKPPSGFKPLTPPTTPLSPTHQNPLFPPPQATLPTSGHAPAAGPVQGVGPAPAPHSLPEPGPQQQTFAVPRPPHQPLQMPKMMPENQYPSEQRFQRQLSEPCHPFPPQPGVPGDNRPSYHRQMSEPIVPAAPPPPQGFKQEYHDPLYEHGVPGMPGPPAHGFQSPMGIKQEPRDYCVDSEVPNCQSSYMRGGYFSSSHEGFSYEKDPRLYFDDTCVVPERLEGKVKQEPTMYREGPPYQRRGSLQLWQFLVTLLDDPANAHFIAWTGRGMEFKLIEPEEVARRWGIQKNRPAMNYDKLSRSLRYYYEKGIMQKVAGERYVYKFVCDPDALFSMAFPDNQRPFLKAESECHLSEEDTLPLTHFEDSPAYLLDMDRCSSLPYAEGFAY
ETV1, sequence (P50549 whole entry): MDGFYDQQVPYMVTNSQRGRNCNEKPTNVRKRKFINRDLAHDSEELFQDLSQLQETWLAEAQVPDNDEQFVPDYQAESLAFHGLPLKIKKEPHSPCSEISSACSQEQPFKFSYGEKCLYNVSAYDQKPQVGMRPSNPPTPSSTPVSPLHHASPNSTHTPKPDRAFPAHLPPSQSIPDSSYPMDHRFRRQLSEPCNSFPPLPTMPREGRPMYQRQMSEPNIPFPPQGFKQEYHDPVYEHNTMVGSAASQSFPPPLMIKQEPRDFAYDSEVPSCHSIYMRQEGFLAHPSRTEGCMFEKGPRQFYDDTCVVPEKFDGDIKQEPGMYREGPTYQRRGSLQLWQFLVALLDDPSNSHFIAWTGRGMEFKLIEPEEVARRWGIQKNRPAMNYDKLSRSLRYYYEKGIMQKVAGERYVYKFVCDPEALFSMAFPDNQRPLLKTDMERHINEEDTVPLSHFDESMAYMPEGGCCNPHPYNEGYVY
ELF4, sequence (Q99607 whole entry): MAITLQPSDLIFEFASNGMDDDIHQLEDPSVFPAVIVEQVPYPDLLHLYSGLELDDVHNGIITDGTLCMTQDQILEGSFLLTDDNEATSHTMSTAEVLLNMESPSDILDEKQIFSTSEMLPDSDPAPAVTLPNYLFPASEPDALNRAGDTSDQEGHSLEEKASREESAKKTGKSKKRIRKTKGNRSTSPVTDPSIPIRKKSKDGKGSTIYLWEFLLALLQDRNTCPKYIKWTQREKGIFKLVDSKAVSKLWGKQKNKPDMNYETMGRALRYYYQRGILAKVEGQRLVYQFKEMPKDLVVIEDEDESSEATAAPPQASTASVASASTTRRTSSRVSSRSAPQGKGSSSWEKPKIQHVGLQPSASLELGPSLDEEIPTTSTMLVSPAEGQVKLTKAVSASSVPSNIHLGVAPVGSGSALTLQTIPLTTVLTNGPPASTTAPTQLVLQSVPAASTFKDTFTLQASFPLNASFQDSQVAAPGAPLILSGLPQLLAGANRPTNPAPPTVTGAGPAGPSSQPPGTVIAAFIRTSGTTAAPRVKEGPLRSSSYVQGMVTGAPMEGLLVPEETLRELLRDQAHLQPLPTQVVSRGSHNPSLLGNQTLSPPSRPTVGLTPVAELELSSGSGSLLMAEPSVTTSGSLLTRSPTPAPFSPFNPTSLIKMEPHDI
HSF1, sequence (Q00613 whole entry): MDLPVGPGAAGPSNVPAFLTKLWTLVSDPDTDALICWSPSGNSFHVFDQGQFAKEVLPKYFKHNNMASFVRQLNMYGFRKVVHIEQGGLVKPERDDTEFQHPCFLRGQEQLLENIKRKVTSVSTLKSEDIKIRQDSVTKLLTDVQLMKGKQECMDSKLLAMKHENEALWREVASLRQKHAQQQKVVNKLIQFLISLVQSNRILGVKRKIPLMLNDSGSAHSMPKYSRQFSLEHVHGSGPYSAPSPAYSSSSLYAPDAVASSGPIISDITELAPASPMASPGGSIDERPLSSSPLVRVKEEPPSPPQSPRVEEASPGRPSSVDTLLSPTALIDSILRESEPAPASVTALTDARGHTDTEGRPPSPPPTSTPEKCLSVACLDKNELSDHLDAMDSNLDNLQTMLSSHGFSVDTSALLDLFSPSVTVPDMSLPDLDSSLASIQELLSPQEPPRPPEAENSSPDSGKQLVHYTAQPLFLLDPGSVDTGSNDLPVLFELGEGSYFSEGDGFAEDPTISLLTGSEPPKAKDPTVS
ELF1, sequence (P32519 whole entry): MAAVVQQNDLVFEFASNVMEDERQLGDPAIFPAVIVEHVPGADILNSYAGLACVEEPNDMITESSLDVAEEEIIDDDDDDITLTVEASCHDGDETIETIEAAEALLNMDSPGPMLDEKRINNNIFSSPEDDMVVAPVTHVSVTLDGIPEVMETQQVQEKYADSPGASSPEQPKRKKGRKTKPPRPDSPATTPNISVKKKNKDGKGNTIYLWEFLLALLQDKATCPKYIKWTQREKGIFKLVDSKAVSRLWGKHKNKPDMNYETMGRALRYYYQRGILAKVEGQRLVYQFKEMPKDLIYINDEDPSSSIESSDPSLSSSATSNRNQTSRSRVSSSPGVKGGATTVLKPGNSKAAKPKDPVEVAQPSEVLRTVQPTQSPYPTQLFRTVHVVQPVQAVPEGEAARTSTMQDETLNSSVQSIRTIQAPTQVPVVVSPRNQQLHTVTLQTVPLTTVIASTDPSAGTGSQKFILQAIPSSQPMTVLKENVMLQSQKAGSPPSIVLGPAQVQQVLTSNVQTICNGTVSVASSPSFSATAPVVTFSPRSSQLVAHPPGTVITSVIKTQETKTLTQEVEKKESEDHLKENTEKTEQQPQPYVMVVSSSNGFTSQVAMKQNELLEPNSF

Take TTGAGG: the binding signal in test [1] was 1.23 fold enrichment (6-mer frequency, TF over GST control); in test [2], 1.09 fold enrichment (6-mer frequency, TF over GST control); in [3], 1.16 fold enrichment (6-mer frequency, TF over GST control); in [4], 1.06 fold enrichment (6-mer frequency, TF over GST control); in [5], 1.08 fold enrichment (6-mer frequency, TF over GST control); in test [6], 1.11 fold enrichment (6-mer frequency, TF over GST control). The binding signal in test [7] was 1.27 fold enrichment (6-mer frequency, TF over GST control); in test [8] it was 1.06 fold enrichment (6-mer frequency, TF over GST control); in [9], 1.09 fold enrichment (6-mer frequency, TF over GST control); in test [10] it was 1.01 fold enrichment (6-mer frequency, TF over GST control); in test [11] it was 1.26 fold enrichment (6-mer frequency, TF over GST control); in test [12] it was 1.13 fold enrichment (6-mer frequency, TF over GST control). Moreover, the binding signal is 1.23 fold enrichment (6-mer frequency, TF over GST control) in test [13]; 1.1 fold enrichment (6-mer frequency, TF over GST control) in [14]; 1.05 fold enrichment (6-mer frequency, TF over GST control) in [15]; 1.02 fold enrichment (6-mer frequency, TF over GST control) in test [16]; 1.06 fold enrichment (6-mer frequency, TF over GST control) in [17].

Values taken from article PMC7862700, “An all-to-all approach to the identification of sequence-specific readers for epigenetic DNA modifications on cytosine”.
